Values joined by “and” are separate entries in the source; they are usually repeats but may differ in a detail not shown here. Equal values may be shown once. More than one record can exist for a structure, and the calls need not agree. Active and inactive are the calls of the source. Rule for the calls: active = hit-call score of the fitted dose curve at least 0.9, where 1 is the maximum; inactive = score below 0.9.

For orientation: AC50 means the concentration at which the activity in the assay is half-maximal.

Read-out in assay [1]: Urokinase-type plasminogen activator receptor (uPAR), PLAUR (gene 5329)
The assay is described as follows: BSK_4H_uPAR: BioMAP Diversity Plus: 4H Assay for Urokinase-type plasminogen activator receptor (uPAR) Biomarker Activity (AID 2283030). As to conditions: primary human endothelial cells (HUVEC); actives raise or lower the signal. The method in brief: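 Chemicals are dosed onto human vascular endothelial primary cells (umbilical vein). After 24 h, uPAR is read by ELISA. Gain or loss of signal is fitted relative to DMSO.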

Read-out in assay [2]: Vascular endothelial growth factor receptor 2 (Homo sapiens) (UniProt P35968)
The assay is described as follows: BSK_4H_VEGFRII: BioMAP Diversity Plus: 4H Assay for Vascular endothelial growth factor receptor 2 (VEGFR2) Biomarker Activity (AID 2283031).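 For AC50: cell-surface VEGFR2 protein level quantified by ELISA.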 As to conditions: primary human endothelial cells (HUVEC); actives raise or lower the signal. The gist of the method: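 VEGFRII levels on human vascular endothelial primary cells were determined by ELISA at 24 hours post-dosing, with gain- or loss-of-signal fitted against DMSO controls.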

Read-out in assay [3]: Vascular cell adhesion molecule 1 (VCAM1), VCAM1 (gene 7412)
Kind of assay: BSK_4H_VCAM1: BioMAP Diversity Plus: 4H Assay for Vascular cell adhesion molecule 1 (VCAM1) Biomarker Activity (AID 2283033).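 For outcome: cell-surface VCAM-1 protein measured by ELISA.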 As to conditions: primary human endothelial cells (HUVEC); actives raise or lower the signal. The gist of the method:
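VCAM-1 ELISA read 24 h after chemical dosing of HUVEC in the BioMAP 4H system, with gain or loss of signal fitted relative to DMSO. Parallel SRB staining (560 nm) checked overt cytotoxicity.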

Read-out in assay [4]: Interferon-gamma inducible Protein 10 (IP10), CXCL10 (gene 3627)
Kind of assay: BSK_BE3C_IP10: BioMAP Diversity Plus: BE3C Assay for Interferon-gamma inducible Protein 10 (IP10) Biomarker Activity (AID 2283034). As to conditions: primary human bronchial epithelial cells; actives raise or lower the signal. The method in brief: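 IP-10 quantified by ELISA in human primary bronchial epithelial cell cultures at 24 hours post-dosing. Gain or loss of signal fitted relative to DMSO; parallel SRB staining assessed overt cytotoxicity.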

Read-out in assay [5]: Monokine induced gamma interferon (MIG), CXCL9 (gene 4283)
Kind of assay: BSK_BE3C_MIG: BioMAP Diversity Plus: BE3C Assay for Monokine induced gamma interferon (MIG) Biomarker Activity (AID 2283035). As to conditions: primary human bronchial epithelial cells; actives raise or lower the signal. The gist of the method: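 Dose cells (human primary bronchial epithelial), incubate 24 h, quantify MIG by ELISA, then fit concentration–response in both directions relative to DMSO control.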

Read-out in assay [6]: Transforming growth factor beta 1 (TGFb1), TGFB1 (gene 7040)
The assay is described as follows: BSK_BE3C_TGFb1: BioMAP Diversity Plus: BE3C Assay for Transforming growth factor beta 1 (TGFb1) Biomarker Activity (AID 2283036;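 note: TGF-b1 protein level measured by ELISA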). As to conditions: primary human bronchial epithelial cells; actives raise or lower the signal. The gist of the method: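 ELISA readout of TGF-b1 from human lung bronchial epithelial primary cells, taken 24 h post-treatment. Gain or loss of signal fitted relative to DMSO baseline, with parallel SRB staining for overt cytotoxicity.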

Read-out in assay [7]: Plasminogen activator inhibitor-1 (PAI1), SERPINE1 (gene 5054)
Kind of assay: BSK_BE3C_PAI1: BioMAP Diversity Plus: BE3C Assay for Plasminogen activator inhibitor-1 (PAI1) Biomarker Activity (AID 2283037). As to conditions: primary human bronchial epithelial cells; actives raise or lower the signal. The gist of the method: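 PAI-1 was measured by ELISA in human primary bronchial epithelial cultures 24 h after chemical dosing, with cytotoxicity checked by SRB total-protein staining in parallel cultures. Activity was fitted in both directions relative to DMSO.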

Read-out in assay [8]: urokinase plasminogen activator (uPA), PLAU (gene 5328)
Kind of assay: BSK_BE3C_uPA: BioMAP Diversity Plus: BE3C Assay for urokinase plasminogen activator (uPA) Biomarker Activity (AID 2283038).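 Note: uPA protein level quantified by ELISA in cell cultures; uPA read one day after compound addition.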 As to conditions: primary human bronchial epithelial cells; actives raise or lower the signal. The gist of the method:
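Measured by ELISA: uPA from human primary bronchial epithelial cells 24 h after chemical treatment. Values derive from bidirectional curve fitting with DMSO serving as negative control. Total protein by SRB staining in parallel wells flagged overt cytotoxicity.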

Read-out in assay [9]: Urokinase-type plasminogen activator receptor (uPAR), PLAUR (gene 5329)
The assay is described as follows: BSK_BE3C_uPAR: BioMAP Diversity Plus: BE3C Assay for Urokinase-type plasminogen activator receptor (uPAR) Biomarker Activity (AID 2283039).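 For outcome: cells exposed to compound for one day before measurement.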 As to conditions: primary human bronchial epithelial cells; actives raise or lower the signal. The method in brief: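 uPAR levels were measured by ELISA after 24 h compound treatment of primary human bronchial epithelial cells, fitted in both directions relative to DMSO. Parallel SRB staining served as the cytotoxicity read-out.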

Read-out in assay [10]: Interleukin-6 (IL6), IL6 (gene 3569)
Kind of assay: BSK_CASM3C_IL6: BioMAP Diversity Plus: CASM3C Assay for Interleukin-6 (IL6) Biomarker Activity for (AID 2283040). As to conditions: primary human coronary artery smooth muscle cells; actives raise or lower the signal.

Read-out in assay [11]: Tissue plasminogen activator (tPA), PLAT (gene 5327)
Kind of assay: BSK_BE3C_tPA: BioMAP Diversity Plus: BE3C Assay for Tissue plasminogen activator (tPA) Biomarker Activity (AID 2283041).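 For outcome: tPA level quantified by ELISA one day after compound addition.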 As to conditions: primary human bronchial epithelial cells; actives raise or lower the signal. The method in brief:
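tPA measured by ELISA 24 h after dosing human primary bronchial epithelial cells (BE3C system). Changes in either direction were fitted against DMSO. Parallel cultures were stained with SRB to flag overt cytotoxicity.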

Read-out in assay [12]: Interleukin-8 (IL8), CXCL8 (gene 3576)
Kind of assay: BSK_CASM3C_IL8: BioMAP Diversity Plus: CASM3C Assay for Interleukin-8 (IL8) Biomarker Activity (AID 2283042).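 Note: IL-8 protein level quantified by ELISA.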 As to conditions: primary human coronary artery smooth muscle cells; actives raise or lower the signal.

Read-out in assay [13]: Human Leukocyte Antigen - DR isotype (HLADR), HLA-DRA (gene 3122)
Kind of assay: BSK_CASM3C_HLADR: BioMAP Diversity Plus: CASM3C Assay for Human Leukocyte Antigen - DR isotype (HLADR) Biomarker Activity (AID 2283043).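 Note: cell-surface HLA-DR protein level quantified by ELISA.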 As to conditions: primary human coronary artery smooth muscle cells; actives raise or lower the signal.

Read-out in assay [14]: Macrophage colony-stimulating factor (MCSF), CSF1 (gene 1435)
The assay is described as follows: BSK_CASM3C_MCSF: BioMAP Diversity Plus: CASM3C Assay for Macrophage colony-stimulating factor (MCSF) Biomarker Activity (AID 2283044).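 Note: M-CSF protein amount quantified by ELISA after 24 h exposure.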 As to conditions: primary human coronary artery smooth muscle cells; actives raise or lower the signal.

Read-out in assay [15]: Low-density lipoprotein receptor (LDLR), LDLR (gene 3949)
The assay is described as follows: BSK_CASM3C_LDLR: BioMAP Diversity Plus: CASM3C Assay for Low-density lipoprotein receptor (LDLR) Biomarker Activity (AID 2283045).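 Note: LDLR protein level on the cell surface quantified by ELISA.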 As to conditions: primary human coronary artery smooth muscle cells; actives raise or lower the signal.

Read-out in assay [16]: Monocyte Chemoattractant Protein-1 (MCP1), CCL2 (gene 6347)
The assay is described as follows: BSK_CASM3C_MCP1: BioMAP Diversity Plus: CASM3C Assay for Monocyte Chemoattractant Protein-1 (MCP1) Biomarker Activity (AID 2283046).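 Note: MCP-1 level quantified by ELISA 24 h after dosing.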 As to conditions: primary human coronary artery smooth muscle cells; actives raise or lower the signal.

Assay [17] can be described thus: BSK_CASM3C_Proliferation: Cell Proliferation Assessment in the BioMAP Diversity Plus: CASM3C Assay (AID 2283047).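 Note: sulforhodamine B total protein stain as relative cell number at 560 nm; sub-confluent cells exposed 48 h before staining; fitted both ways against DMSO so gain or loss of cell number.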 As to conditions: primary human coronary artery smooth muscle cells.
Read-out in assay [18]: Monokine induced gamma interferon (MIG), CXCL9 (gene 4283)
Kind of assay: BSK_CASM3C_MIG: BioMAP Diversity Plus: CASM3C Assay for Monokine induced gamma interferon (MIG) Biomarker Activity (AID 2283048).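 Note: MIG protein level measured by ELISA.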 As to conditions: primary human coronary artery smooth muscle cells; actives raise or lower the signal.

Read-out in assay [19]: serum amyloid A (SAA), SAA1 (gene 6288)
The assay is described as follows: BSK_CASM3C_SAA: BioMAP Diversity Plus: CASM3C Assay for serum amyloid A (SAA) Biomarker Activity (AID 2283049).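 Note: SAA protein level quantified by ELISA.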 As to conditions: primary human coronary artery smooth muscle cells; actives raise or lower the signal.

As to `C=C(C)C(=O)OCCCCCCCCCCCC`, the outcome in [1], in assay [2], in assay [3], in assay [4], in [5] and in [6] was inactive. Besides, the outcome in assay [7], in assay [8], in assay [9], in assay [10], in assay [11] and in [12] was inactive. The outcome in assay [13], in assay [14], in assay [15], in assay [16], in assay [17] and in assay [18] was inactive. Also, in assay [19], the result was inactive.
`C=CC(=O)NC(C)(C)C`: the result in assay [1], in assay [2], in [3], in assay [4], in [5] and in [6] was inactive. In addition, the outcome in [7], in [8], in [9], in assay [10], in assay [11] and in assay [12] was inactive. Besides, the outcome in [13], in assay [14], in assay [15], in assay [16], in assay [17] and in assay [18] was inactive. Also, the outcome in [19] was inactive.
Consider `c1ccc(Nc2cccc3ccccc23)cc1`, for which the AC50 in [1] was 35.4 µM (active) and 35.1 µM (active); in [2], 33.2 µM (active) and 32.2 µM (active); in assay [3], 31.4 µM (active) and 28.8 µM (active); in assay [4], 29.1 µM (active) and 30.6 µM (active); in assay [7], 12.7 µM (active) and 20.4 µM (active); in assay [9], 35.2 µM (active). Besides, the AC50 in assay [10] is 13.4 µM (active) and 12.9 µM (active); in [11], 30.6 µM (active) and 32.2 µM (active); in assay [14], 20 µM (active) and 149 nM (active); in assay [16], 29.9 µM (active) and 28.9 µM (active); in assay [17], 7.17 µM (active) and 25.9 µM (active). The result in [5], in assay [8], in assay [9], in [12], in [13] and in assay [15] was inactive. Also, the result in [18] and in assay [19] was inactive.
With `CC1=CC=C(C(C)C)CC1`, the result in [1], in assay [2], in [3], in assay [4], in assay [5] and in assay [6] was inactive. For the same compound, the outcome in [7], in assay [8], in [9], in [10], in assay [11] and in [12] was inactive. The result in assay [13], in [14], in assay [15], in [16], in assay [17] and in assay [18] was inactive. For the same compound, the result in assay [19] was inactive.
In the case of `CCCCC1C(=O)N(c2ccccc2)N(c2ccccc2)C1=O`, the result in assay [1], in [2], in assay [3], in assay [4], in assay [5] and in [6] was inactive. The outcome in assay [7], in assay [8], in assay [9], in [10], in assay [11] and in [12] was inactive. The outcome in assay [13], in assay [14], in assay [15], in [16], in [17] and in assay [18] was inactive. The outcome in [19] was inactive.

Values taken from PubChem BioAssay (EPA / NIEHS).
